Among the data in PubChem BioAssay are z-score values, retold here.

Active and inactive are the calls of the source.

The nature of test [1]: A549 cell viability effects, profiling panel, calcein-AM fluorescence, 48 h, basal (AID 1162). To be noted: higher = more signal.
A short description of test [2]: adipocyte viability effects, profiling panel, cell-based, 3T3-L1 adipocytes, calcein-AM fluorescence, 48 h, basal (AID 1163). To be noted: 3T3-L1 adipocytes viability, higher = more signal.
Test [3] in a line: HepG2 cell viability effects, profiling panel, calcein-AM fluorescence, 48 h, basal (AID 1164). To be noted: higher = more signal.
Test [4] is described as follows: MM1S cell viability effects, profiling panel, calcein-AM fluorescence, 48 h, basal (AID 1165).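 Note: viability of MM1S multiple myeloma cells under basal unstimulated conditions.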 To be noted: higher = more signal.
The nature of test [5]: basal RPMI8226 viability, no added stimulus, profiling panel, cell-based, calcein-AM fluorescence, 48 h, PK04 Diversity Set (AID 1166).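 Note: cells grown under basal conditions without added stimulus.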 The note with it: RPMI8226 myeloma viability, higher = more signal.
Test [6] is described as follows: basal HepG2 mitochondrial membrane potential changes, profiling panel, cell-based, JC-1 fluorescence, 24 h, 100 nL compound (AID 1167). The note with it: higher = more signal.
Test [7] can be described thus: basal 3T3-L1 adipocyte mitochondrial potential changes, profiling panel, cell-based, JC-1 fluorescence, 3T3-L1 adipocytes, 24 h, 100 nL compound (AID 1168). To be noted: JC-1 mitochondrial fluorescence, higher = more signal, called active from +8 up or from −8 down.
A short description of test [8]: basal RPMI8226 mitochondrial membrane potential changes, profiling panel, cell-based, JC-1 fluorescence, 24 h, 100 nL compound (AID 1169). The note with it: RPMI8226 myeloma, JC-1 mitochondrial potential fluorescence, higher = more signal.
Test [9] in a line: basal MM1S mitochondrial membrane potential changes, profiling panel, cell-based, JC-1 fluorescence, 24 h, 100 nL compound (AID 1170). The note with it: higher = more signal.
Test [10] can be described thus: A549 lung cancer cell viability effects, profiling panel, resazurin fluorescence, 24 h, PK04 Diversity Set (AID 1171). To be noted: higher = more signal, called active from +8 up or from −8 down. On the technique in general: Alamar Blue is a resazurin reagent that responds to reducing activity.
Note: test concentration not given here.

In the case of `C#CCN1[C@H](/C=C/C2CC2)[C@H](Cc2ccccc2)OC(=O)[C@@H]1Cc1ccccc1`, the z-score in test [1] is -0.627; in test [2], 0.0556; in test [3], -0.0365; in test [4], -2.65; in test [5], -2.47; in [6], 1.31. The z-score in test [7] is -0.0709 (inactive); in test [8], -0.294; in test [9] it was -0.719; in [10], 2.37 (inactive).
In the case of `COC(=O)[C@]1(Cc2ccccc2)N=C(c2ccc(OCCCO)cc2)O[C@@H]1c1ccccc1N=[N+]=[N-]`, the z-score was -2.41 in test [1]; 0.574 in test [2]; -5.44 in [3]; -3.61 in [4]; -3.66 in test [5]; -2.75 in [6]. For the same molecule, the z-score is -0.223 (inactive) in test [7], -1.13 in test [8], -2.9 in test [9] and -2.87 (inactive) in test [10].
Turning to `COc1ccc([C@H]2OC[C@@H]3CCC(=O)N32)cc1`, the z-score in [1] is -0.245; in [2] it was -0.315; in test [3] it was -0.0392; in [4], -0.804; in test [5], 0.502; in test [6] it was 0.0252. Further, the z-score was -0.139 (inactive) in test [7], -0.225 in [8], -0.1 in test [9] and 0.109 (inactive) in test [10].
`COc1ccc([Si](C)(C)[C@@H]2[C@@H](CCn3cc([C@H](O)c4ccccc4)nn3)O[C@]3(C(=O)N(Cc4cccc(N5CCC5=O)c4)c4ccccc43)[C@H]2C)cc1`: the z-score in test [1] is 0.208; in test [2], 0.745; in test [3] it was -0.924; in test [4], -0.6; in test [5], -0.984; in test [6], -0.262. For the same molecule, the z-score was 1.15 (inactive) in test [7], -0.735 in [8], -0.487 in [9] and 0.0773 (inactive) in [10].
With `[N-]=[N+]=Nc1ccccc1C[C@@]1(C(=O)N2CCCCC2)N=C(c2ccc(OCCCO)cc2)O[C@@H]1c1ccccc1N=[N+]=[N-]`, the z-score in test [1] was -0.911; in [2] it was 0.0245; in test [3] it was -1.7; in test [4] it was -3.47; in [5], -4.35; in test [6], -1.21. Moreover, the z-score in test [7] was -0.923 (inactive); in test [8], -1.3; in test [9], -2.21; in test [10], -0.797 (inactive).
For `CCCCN1CC=CC23O[C@@H]4/C=C\CCCOC(=O)C4[C@H]2C(=O)N(CCCCCO)[C@@H]3C1=O` (stereo not given in full), the z-score is -0.234 in [1]; 1.14 in test [2]; -0.195 in test [3]; 1.46 in test [4]; 0.0001 in test [5]; -0.327 in test [6]. Moreover, the z-score in test [7] was 0.783 (inactive); in [8] it was 0.163; in test [9], -0.0801; in [10] it was 0.356 (inactive).
In the case of `CCCC1(C(=O)OC)C=C2C(=C(c3ccccc3)C(=O)C2C)CN1` (stereo not given), the z-score was -1 in test [1]; -0.446 in [2]; -0.5 in [3]; 0.136 in test [4]; -1.14 in [5]; 0.0027 in [6]. The z-score was -1.23 (inactive) in [7], -0.198 in test [8], -0.949 in [9] and -0.42 (inactive) in test [10].
Regarding `C=C(CCCC)/C(=C/C[C@H](OC(C)=O)c1ccccc1OCCO)c1cnc2ccccc2c1`, the z-score was 0.615 in [1]; -0.466 in test [2]; 0.0984 in [3]; -3.37 in [4]; -2.83 in test [5]; 1.14 in test [6]. For the same molecule, the z-score in test [7] is -1.26 (inactive); in [8] it was -0.247; in [9] it was -0.172; in [10], -0.344 (inactive).
On to `COC(=O)[C@@]1(Cc2ccccc2)[C@H]2c3cc(C(=O)N(C)C)n(Cc4ccc(OC)c(OC)c4)c3C[C@H]2CN1C(=O)c1ccccc1`, for which the z-score in [1] is -1.29; in test [2], -0.24; in [3], 0.148; in [4], -1.42; in test [5], -2.64; in test [6] it was 0.811. The z-score is -1.12 (inactive) in test [7], -0.706 in test [8], -1.14 in test [9] and -1.2 (inactive) in test [10].
Turning to `O=C1NC(=O)C2C1C=CC(C(O)c1ccc(I)cc1)N2Nc1ccccn1` (stereo not given), the z-score in test [1] is -0.0915; in test [2], -0.891; in test [3], -0.145; in [4], -0.619; in test [5], -0.566; in test [6], -1.35. Also, the z-score in test [7] was -0.47 (inactive); in test [8], 0.537; in test [9], -0.0562; in test [10] it was -0.107 (inactive).
Turning to `COc1cc(CO)cc(I)c1O[C@H]1C=C(C(=O)NCCO)C[C@@H](NC[C@@H]2CCCO2)[C@@H]1O`, the z-score in [1] was 1; in [2] it was -0.134; in test [3] it was 0.7; in test [4], 0.583; in test [5], 0.327; in test [6], 0.65. Also, the z-score was 0.239 (inactive) in test [7], -0.18 in test [8], -1.9 in test [9] and 0.222 (inactive) in [10].
As to `C=C(CCCC)/C(=C/C[C@@H](OC(C)=O)c1cccc(OCCO)c1)c1cnc2ccccc2c1`, the z-score in test [1] was 0.238; in test [2], 1.3; in [3], -0.0152; in [4], -1.47; in test [5], -2.31; in test [6], 2.23. The z-score in [7] was -2 (inactive); in test [8], -0.423; in test [9], -0.714; in test [10], 0.329 (inactive).
For `O=C(CS)NCCCCCNC(=O)[C@@H]1C[C@@H]2C(=O)NCC(=O)N2[C@@H]1c1cccc(OCCO)c1`, the z-score is 0.686 in [1]; 0.45 in [2]; 0.938 in test [3]; 0.231 in test [4]; 0.842 in test [5]; 1.85 in test [6]. For the same molecule, the z-score in test [7] was -0.102 (inactive); in test [8], -0.738; in [9], -0.249; in [10], -0.696 (inactive).
With `COc1ccccc1CN1C(=O)c2ccccc2[C@@H](C(=O)NCc2ccccc2)[C@@H]1c1ccc(CO)cc1`, the z-score in test [1] is 1.2; in [2], 0.448; in test [3], 0.292; in test [4], -0.881; in [5], 0.47; in test [6], 2.08. The z-score in test [7] is 0.819 (inactive); in test [8], -0.288; in test [9] it was 0.544; in [10] it was 0.832 (inactive).
In the case of `CCCCN1CC=CC23O[C@@H]4/C=C\CCCOC(=O)C4[C@H]2C(=O)N(CCCO)[C@@H]3C1=O` (stereo not given in full), the z-score in test [1] is -0.609; in test [2] it was 0.803; in test [3], 0.186; in test [4], -0.614; in test [5], -0.568; in [6] it was -0.795. Moreover, the z-score in [7] is 1.19 (inactive); in [8] it was 0.16; in test [9], 0.597; in test [10], 0.216 (inactive).
Regarding `CN1CCC(CCCO)=CC1c1cccs1` (stereo not given), the z-score is 0.251 in [1]; 0.335 in test [2]; 0.369 in [3]; 0.277 in [4]; 0.0383 in [5]; -0.927 in [6]. The z-score in test [7] is -1.51 (inactive); in test [8], 0.247; in [9] it was 0.00928; in [10], -0.0596 (inactive).
